# Bioassay records as filed in PubChem.
# SW480 rerep: A quantitative high throughput screen for small molecules that induce DNA re-replication in SW480 colon adenocarcinoma cells | SW480 DNA re-replication, Hoechst DNA content imaging, 48 h | Potency, µM (series often up to 46.1 µM), for the others: top-dose re-replication activation, most hits filed as activators | 340,000 compounds, 1.8% hits | AID 624297, 2012; note: % of control where 0% means no effect; nearly all actives have a fitted effect of over 55% in size
#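 SW480 cells exposed to compounds for 48 hr at 37 C, 5% CO2, then Hoechst-stained 40 min. Nuclear DNA content imaged by fluorescence scanning (405 nm excitation, 500-530 nm emission); re-replication scored as increased high-intensity nuclei.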
# MCF10A rerep: A quantitative high throughput screen for small molecules that induce DNA re-replication in MCF 10a normal breast cells. MCF 10A DNA re-replication, Hoechst nuclear intensity, 48 h. Potency, µM (doses to about 46.1 µM), inactives show at the top dose activity, positive = re-replication, hits mostly activators. 350,000 compounds, 2.9% hits. AID 624296, 2012; note: % of control where 0% means no effect; nearly all actives have a fitted effect of over 50% in size
# RORgamma inh: qHTS for inhibitors of ROR gamma transcriptional activity | 310,000 compounds, 5.4% hits | Nuclear receptor ROR-gamma (Mus musculus), P51450 | Potency, µM (series often up to 53.6 µM), inactives show at the top dose activity change, negative = inhibition, actives largely listed as inhibitors | Drosophila S2 Gal4-RORgamma UAS-luciferase reporter, 20 h; note: % is set by controls: 0 for no effect and ±100 for the full control effect; nearly all actives have a fitted effect of over 60% in size
# Target sequence (P51450 whole entry, looked up, the tested form may be a part): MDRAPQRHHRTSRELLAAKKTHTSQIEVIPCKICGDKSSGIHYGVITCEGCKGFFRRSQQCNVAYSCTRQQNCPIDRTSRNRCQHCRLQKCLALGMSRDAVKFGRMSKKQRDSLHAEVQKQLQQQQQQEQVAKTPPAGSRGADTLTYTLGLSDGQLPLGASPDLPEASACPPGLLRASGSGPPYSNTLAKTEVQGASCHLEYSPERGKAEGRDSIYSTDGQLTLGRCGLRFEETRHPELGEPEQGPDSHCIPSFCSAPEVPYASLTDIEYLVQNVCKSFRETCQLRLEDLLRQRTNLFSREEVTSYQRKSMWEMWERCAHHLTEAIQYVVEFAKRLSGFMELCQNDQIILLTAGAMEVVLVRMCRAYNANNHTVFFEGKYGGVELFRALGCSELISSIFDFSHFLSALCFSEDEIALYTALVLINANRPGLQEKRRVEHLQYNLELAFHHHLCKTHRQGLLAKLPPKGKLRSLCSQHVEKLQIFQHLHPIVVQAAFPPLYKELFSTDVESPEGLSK
#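 Stably transfected Drosophila Schneider cells are the test system, with ROR gamma fused to Gal4 and luciferase under UAS control; luminescence is read after 20 hr of 700 uM copper sulfate induction at ambient temperature.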
# ELG1 repair inh: qHTS screen for small molecules that inhibit ELG1-dependent DNA repair in human embryonic kidney (HEK293T) cells expressing luciferase-tagged ELG1; HEK293T ELG1-luciferase reporter, luminescence, 16 h; DNA damage induced by 5-fluorouridine; Potency, µM (titrated, usually from 46.1 µM), inactives show top-dose activity change, negative = inhibition, hits mostly inhibitors; 330,000 compounds, 2.3% hits; AID 504467, 2011; note: % is set by controls: 0 for no effect and ±100 for the full control effect; nearly all actives have a fitted effect of over 55% in size
#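 Step one: seed 2,000 cells per well. Step two: pin-transfer compound or DMSO alongside 5-fluorouridine. Step three: incubate 16 hr, 37 °C, 5% CO2. Step four: add ONE-Glo, wait 30 min, read luminescence.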
# VP16 counter: VP16 counterscreen qHTS for inhibitors of ROR gamma transcriptional activity | Drosophila S2 Gal4-VP16 UAS-luciferase, luminescence, 20 h | Potency, µM (top dose mostly 53.6 µM), inactives show top-dose activity, negative = inhibition, actives largely listed as inhibitors | 310,000 compounds, 3.5% hits | AID 2546, 2010;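 note: Gal4-VP16 expression switched on by copper sulfate through the metallothionein promoter; % is set by controls: 0 for no effect and ±100 for the full control effect; nearly all actives have a fitted effect of over 50% in size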
# An asterisk follows results filed as active; ? = inconclusive; · = no result given; [ ] = another dose, or the depositor's remark. The list is not random: actives were taken first. Their share in the collection is about 10%. Calls come from the whole dose curve; as a rule, active = well fitted curve in the direction sought with a large enough effect; inconclusive = small, poorly fitted or top-dose-only effect, or another doubt; inactive = no such curve, though single readings can be large; an effect the other way counts as inactive or inconclusive. Potency is the fitted concentration of half-maximal effect.
SMILES,SW480 rerep,MCF10A rerep,RORgamma inh,ELG1 repair inh,VP16 counter
CC(C)c1ccc(OCC(=O)NNC(=S)NC(=O)c2cccs2)c(Br)c1,-14%,?,13%,2%,-1%
COc1ccccc1Cn1c(=S)[nH]c2ccc(Br)cc2c1=O,4%,2%,2µM*,-2%,5.6µM*
CCCS(=O)(=O)N1CCc2ccc(NC(=O)C3CCCO3)cc2C1 (stereo unspecified),-6%,10%,-17%,17%,12%
CCOC(=O)c1nnn(CC(=O)NC(=O)Nc2cccc(CC)c2)c1C(=O)OCC,-17%,3%,20%,-1%,-26%
Cc1c(C(=O)N2CCN(c3ccccn3)CC2)oc2c1C(=O)CC(C)(C)C2,-16%,-1%,-9%,?,-4%
Cc1cccn2c(=O)c3cc(C(=O)NCc4cccnc4)c(=N)n(CC4CCCO4)c3nc12 (stereo unspecified),?,2.3µM*,-3%,0%,-20%
CCCC(C(=O)NC(C)(C)C)N(Cc1ccccc1Cl)C(=O)c1snc(C(N)=O)c1N (stereo unspecified),?,13µM*,37%,?,-1%
O=C(N/N=C\c1ccc([N+](=O)[O-])s1)c1cncc(Br)c1,5.8µM*,7.3µM*,0.71µM*,?,1.1µM*
Cc1ccc(Nc2nc(-c3c(C)nc4ccccn34)cs2)cc1,?,?,10µM*,?,?
C/C(=C\c1ccccc1F)C(=O)c1c(C)cc(C)[nH]c1=O,-1%,-39%,-17%,-14%,-4%
Cc1nc(NC(=O)CSc2nc3cccnc3n2C2CCCCC2)sc1C,3%,?,-7%,?,?
CC(C)(C)NC(=O)c1ccc2c(c1)N(CC(=O)N1CCN(c3ccccc3F)CC1)C(=O)C(C)(C)O2,7%,10%,14%,?,-1%
COC(=O)c1sc(NC(=S)NC(=O)c2cccc(C)c2)nc1C,-2%,-3%,4µM*,?,?
CC1CCN(CCNC(=S)Nc2ccc(Cl)cc2)CC1,-5%,-2%,?,7%,?
O=C(Nc1nnc(-c2ccccc2F)s1)Nc1ccccc1F,-1%,1%,21%,?,4%
O=C(NCCN1CCCCC1)c1ccc(I)cc1,·,·,1%,·,-1%
CCC(=O)N1CCN(c2ccc(NC(=O)COc3ccc(C)cc3C)cc2)CC1,0%,13%,-3%,-9%,15%
COc1ccc2nc(SCCC(=O)O)cc(C)c2c1,-44%,-5%,0%,8%,4%
COc1ccc(NC(=S)NCCC(c2ccccc2)c2ccccc2)c(OC)c1,-6%[9.22 µM],29%,4µM*,-24%,3.2µM*
O=C(NNC(=O)c1ccccc1O)c1cccc(Br)c1,?,6%,5µM*,?,-7%
Cc1oc2cc3oc(=O)c(CCC(=O)NCc4ccccn4)c(C)c3cc2c1C,-8%,15%,6.3µM*,?,?
COC(=O)Cn1c(CN2CCN(c3ccc(F)cc3)CC2)nc2c1c(=O)n(C)c(=O)n2C,-21%,12%,-30%,?,2.8µM*
Cc1nc(C)n(C(Oc2ccc(Cl)cc2Cl)C(=O)C(C)(C)C)n1 (stereo unspecified),3%,?,·,·,·
COc1cccc(/C=N/NC(=O)C(=O)N2CCCCCC2)c1O,?,9%,7.9µM*,?,10µM*
CN(C)CCC=C1c2ccccc2C(C)(C)c2ccccc21,?,30µM*,-26%,·,2%
SMILES,SW480 rerep,MCF10A rerep,RORgamma inh,ELG1 repair inh,VP16 counter
CC(C)Cn1c(N)c(C(=O)CSc2ccccc2)c(=O)n(C)c1=O,-2%,28%,?,23µM*,-1%
Cc1cccc(N(Cc2cc3cc(C)ccc3[nH]c2=O)C(=O)c2cccs2)c1,-1%,10µM*,21%,?,2%
O=C(COc1ccc([N+](=O)[O-])cc1)Nc1ccc2c(c1)nc1n2CCOC1,?,23µM*,-12%,4%,0%
COc1ncc2nc(C)c(=O)n(C)c2n1,·,·,-7%,·,-5%
CC(NC(=O)COC(=O)CN1C(=O)c2ccccc2C1=O)c1ccccc1 (stereo unspecified),-10%,-2%,·,26%,·
Cc1ccc(NC(=O)c2nc[nH]c2C(=O)NCCCCCCNC(=O)c2[nH]cnc2C(=O)Nc2ccc(C)cc2)cc1,0%,-2%,·,?,·
Cc1csc2nc3cc(C(N)=O)ccc3c(=O)n12,-43%,-5%,-3%,?,-17%
COC(=O)C1=C2SCC(=O)N2C(N)=C(C#N)C1,-7%,-1%,-15%,11%,-3%
Cc1ccnc(NC(=O)C2CCN(S(=O)(=O)c3cccc4nsnc34)CC2)c1,10%,?,25%,?,-6%
COC(=O)CS(=O)(=O)c1nnc([C@H](Cc2ccccc2)NC(=O)OC(C)(C)C)o1,?,13µM*,?,?,?
O=C(Nc1nnc(-c2ccc(Br)cc2)o1)c1ccco1,4%,16%,·,?,·
OCCNCCNCc1ccccc1OCc1ccccc1,21µM*,3%,-6%,-4%,-18%
COc1ccc(CN2CCN(S(=O)(=O)c3ccc(F)cc3)CC2)cc1OC,-5%,1%,25%,13µM*,-4%
CNC(=O)c1cc2cc(OC)ccc2oc1=O,-22%,-1%,17%,1%,-4%
Cc1ccc(-n2nc3c(=O)n(CCCC(=O)N4CCC(C)CC4)nc(C)c3c2C)cc1,-10%,-5%,6%,-5%,-14%
CN(CCc1ccccn1)C(=O)CCC1CCCN(C(=O)CCOc2ccccc2)C1 (stereo unspecified),-3%,-2%,3%,-15%,24%
CC1CCCC(NC(=O)CCC(=O)NCc2ccccc2)C1C (stereo unspecified),-5%,1%,-14%,6%,-5%
CCOC(=O)c1ccc(CNC(=O)c2cc(C(C)(C)C)oc2C)o1,-2%,17%,6.3µM*,-6%,?
